Values without a mark were called inactive.

We go through 36 compounds from PubChem BioAssay.

The nature of the assay: S. cerevisiae growth modulation with rapamycin, primary screen, strain BY4716, OD600, 96 h (AID 1091). Further: test concentration not given here. The following applies: higher = more signal, called active from +8 up or from −8 down.
Regarding `O=C1CCCC(C2=CCCCC2=O)C1` (stereo unspecified), the z-score is 0.6.
The value for `Cn1c(=O)n2n(c1=O)[C@H]1[C@H](O)[C@@H]3O[C@@H]3C(=NOCc3ccccc3)[C@H]1CC2` was -0.115; that for `CO[C@H](C1CCCCC1)[C@H](C)C=CCC(=O)OCCCc1ccccc1` was 1.49.
The value for `COC(=O)[C@H](C)NC(=O)CCC1CC(OC(=O)NCc2ccc3c(c2)OCO3)CC2(CCCC(COC(=O)NCC(c3ccccc3)c3ccccc3)O2)O1` (stereo partly specified) was -0.122; that for `O=c1n(-c2ccccc2)c(=O)n2n1CC[C@@H]1C(=NOCc3ccccc3)[C@H]3O[C@H]3[C@@H](O)[C@@H]12` was -0.871; that for `COC(=O)[C@H]1[C@@H](O)[C@@]2(O)c3ccccc3O[C@@]2(c2ccccc2)[C@@H]1c1ccccc1` was 0.705.
As for `COC(=O)CC=C[C@@H](C)[C@@H](C=NOC(C)CN1CCCc2nc(C)c(C)cc21)OC` (stereo partly specified), the z-score was 0.0448.
With `COC(=O)[C@H](C)NC(=O)CCC1CC(OC(=O)NCCc2ccc(F)cc2)CC2(CCCC(COC(=O)NCc3cccc(C(F)(F)F)c3)O2)O1` (stereo partly specified), the z-score was 0.52.
The value for `Cc1ccc(S(=O)(=O)N[C@H]2COC(=O)CC=C[C@H](C)[C@@H](NS(=O)(=O)c3ccc(C)cc3)COC(=O)CC=C[C@@H]2C)cc1` was 0.0667; that for `CON=C1[C@H]2CCn3c(=O)n(-c4ccccc4)c(=O)n3[C@H]2[C@H](O)[C@@H]2O[C@H]12` was 2.3; that for `C#CCCCON=C1C[C@@H](O)[C@@H](O)[C@@H]2[C@@H]3C(=O)N(C(C)(C)C)C(=O)[C@@H]3CC[C@@H]12` was 0.934.
With `CO[C@H]1COC(=O)CC=C[C@@H](C)[C@H](NS(=O)(=O)c2ccc(C)cc2)COC(=O)CCC[C@@H]1C`, the z-score was -0.726.
The value for `COc1ccc(COC(=O)NN=C2C[C@@H](O)[C@@H](O)[C@@H]3[C@@H]4C(=O)N(c5ccc(F)cc5F)C(=O)[C@@H]4CC[C@H]23)cc1` was -0.971; that for `COc1ccc(O[C@H]2C=C[C@@H](c3ccccc3)O[C@@H]2COC(=O)CCC(C)=NOC[C@@H](O)[C@H]2O[C@@H]3OC(C)(C)O[C@@H]3[C@H]2O)cc1` was -0.37.
As for `CO[C@H]1COC(=O)CC=C[C@H](C)[C@@H](OC)COC(=O)[C@H](C)COC(=O)CC=C[C@@H]1C`, the z-score is 0.567.
Under `CCOC(=O)C1=NO[C@]2(C=C(Br)C3(OCCCO3)[C@H]3O[C@H]32)C1` stands -0.155; under `Cc1cc2c(nc1C)CCCCN2CC(C)ON=C1[C@H]2CCn3c(=O)n(-c4ccccc4)c(=O)n3[C@H]2[C@H](O)[C@@H]2O[C@H]12` (stereo partly specified), 0.103; under `COc1ccc(O[C@H]2C=C[C@@H](c3ccccc3)O[C@@H]2COC(=O)CCC(C)=NO[C@@H]2O[C@H](COC(C)=O)[C@@H](OC(C)=O)[C@H](OC(C)=O)[C@H]2OC(C)=O)cc1`, 0.865.
The value for `Cc1cc2c(c(=O)o1)[C@@H](O)[C@H]1O[C@H]1C2=O` was 0.233.
The value for `CCOC(=O)CCN1C(=O)[C@H]2[C@H]3[C@H](O)[C@H](O)CC(=NNC(=O)OCc4ccccc4)[C@@H]3CC[C@H]2C1=O` was -0.598.
Take `O=C1[C@H]2[C@H]3[C@H](O)[C@H](O)CC(=NOC[C@@H](O)COCc4ccco4)[C@@H]3CC[C@H]2C(=O)N1C[C@@H]1CCCO1`: the z-score is 0.714.
Take `CC(C)CON=C1C[C@@H](O)[C@@H](O)[C@@H]2[C@@H]3C(=O)N(C[C@@H]4CCCO4)C(=O)[C@@H]3CC[C@@H]12`: the z-score is -0.625.
`CON=Cc1ccc(C(=O)N2[C@H](c3ccc(C)cc3)[C@@H](C)CC[C@H]2C(=O)OC)cc1`: the z-score was -0.637.
Under `C[C@@H](c1ccccc1)N1C(=O)[C@H]2[C@H]3[C@H](O)[C@H](O)CC(=O)[C@H]3CC[C@H]2C1=O` stands 0.134.
For `CC(C)CON=C1C[C@@H](O)[C@@H](O)[C@@H]2[C@@H]3C(=O)N(Cc4ccc5c(c4)OCO5)C(=O)[C@@H]3CC[C@H]12`, the z-score was 0.329.
Under `CCN1C(=O)[C@H]2[C@H]3[C@H](O)[C@H](O)CC(=NOCC(C)C)[C@@H]3CC[C@H]2C1=O` stands -0.242; under `CC(C)=NO[C@H](C)c1cn([C@H](CO)Cc2ccccc2)nn1`, 0.245; under `CCCNC(=O)OC[C@H]1O[C@H](c2ccccc2)C=C[C@@H]1Oc1ccc(OC)cc1`, 0.0199.
Turning to `C[C@@H]1CC[C@H]2C(=O)O[C@@H](Cc3ccccc3)CN2[C@H]1c1ccc(Br)cc1`, the z-score is -0.882.
The value for `COc1ccc(O[C@H]2C=C[C@@H](c3ccccc3)O[C@@H]2CON=C(C)CCC(=O)OC[C@H]2O[C@H](c3ccccc3)C=C[C@@H]2Oc2ccc(OC)cc2)cc1` was 0.525.
Under `O=C1[C@H]2[C@H]3[C@H](O)[C@H](O)CC(=NOCc4ccccc4)[C@@H]3CC[C@H]2C(=O)N1Cc1ccc2c(c1)OCO2` stands -0.789.
For the compound `COC(=O)CC=C[C@@H](C)[C@@H](C=NO[C@@H]1O[C@H](COC(C)=O)[C@@H](OC(C)=O)[C@H](OC(C)=O)[C@H]1OC(C)=O)OC`, the z-score is 0.119.
The value for `COc1cccc([C@H]2Oc3ccc(OC)cc3C(=NOC[C@@H](O)[C@H]3O[C@@H]4OC(C)(C)O[C@@H]4[C@H]3O)[C@@H]2O)c1` was -1.62.
With `O=C1C[C@@H](O)[C@@H](O)[C@@H]2[C@@H]3C(=O)N(Cc4ccccc4)C(=O)[C@@H]3CC[C@@H]12`, the z-score was -0.115.
For `CO[C@H]1COC(=O)CC=C[C@@H](C)[C@H](OC)COC(=O)CCC[C@@H]1C`, the z-score was -1.37.
As for `CCN1C(=O)[C@H]2[C@H]3[C@H](O)[C@H](O)CC(=NNC(=O)OCc4ccc(OC)cc4)[C@@H]3CC[C@H]2C1=O`, the z-score is -0.287.
